These results are taken from PubChem BioAssay (NCATS).

Assay [1] in a line: Cell Viability - HepG2 (AID 433; calls by dose curve;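 note: potency is the fitted concentration of half-maximal effect; potency for ATP loss meaning cytotoxicity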). The conditions noted are these: qHTS. Put shortly:
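In this qHTS format, a 40 h, 37 °C compound incubation of HepG2 cells in complete medium precedes a 20 min CellTiter-Glo step at room temperature. Tamoxifen and doxorubicin serve as positive controls; Hill-equation fits yield AC50.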
For orientation: qHTS replaces the single test concentration by a dilution series.

Assay [2] is described as follows: Cell Viability - MRC5 (AID 434; calls by dose curve;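 note: potency is the fitted concentration of half-maximal effect; potency reflects cytotoxicity seen as loss of intracellular ATP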). The conditions noted are these: MRC5 lung fibroblast viability, qHTS. Put shortly:
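MRC5 normal human lung fibroblasts (1500/well) were treated with compounds for 40 hr at 37 °C in complete medium, and viable cells were measured as intracellular ATP by CellTiter-Glo luminescence. AC50 came from Hill fits, normalized to DMSO and 100 uM tamoxifen.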

Assay [3] can be described thus: Cell Viability - SK-N-SH (AID 435; calls by dose curve;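 note: potency is the fitted concentration of half-maximal effect; compound exposure lasted 40 h at 37 °C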). The settings on record: SK-N-SH neuroblastoma cell viability qHTS. Put shortly:
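Human neuroblastoma line, 40 h exposure at 37 °C, ATP quantified via luciferase luminescence; DMSO and 100 uM tamoxifen define 0 and 100% inhibition for AC50 fitting.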

The nature of assay [4]: Cell Viability - N2a (AID 540).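 Note: plate controls were DMSO alone for no effect and tamoxifen control for full effect; nearly all actives have a fitted effect of over 45% in size.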 The conditions noted are these: N2a mouse neuroblastoma cell viability; activity change, negative = cytotoxicity: at 92.2 µM (top of the series). Put shortly:
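Mouse neuroblastoma N2a cells, 1500/well, exposed to compounds 40 h at 37 °C in complete medium. Viability measured as cellular ATP by CellTiter-Glo luminescence; AC50 from Hill fits of concentration-response.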

The nature of assay [5]: Cell Viability - Renal Proximal Tubule (AID 545). Note: nearly all actives have a fitted effect of over 40% in size. The conditions noted are these: renal proximal tubule cells viability, primary cells of rat origin; at 91.7 µM (top of the series). Put shortly:
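In this qHTS format, normal rat kidney-derived proximal tubule cells in complete culture medium receive compound titrations, then sit 40 hours at 37 °C before luciferase-based ATP quantitation; potency is reported as AC50 from concentration-response curves.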

The nature of assay [6]: Cell Viability - Mesenchymal (AID 546).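 Note: cells exposed to compound for 40 hours before reading.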 The settings on record: mesenchymal cells viability, qHTS; activity change, negative = cytotoxicity: at 91.7 µM (top of the series). Put shortly: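 Normal human renal glomerulus-derived kidney mesenchymal cells, 1000 per well in complete medium, were treated with compounds for 40 hr at 37 °C. Viability was read as intracellular ATP by CellTiter-Glo luminescence; AC50 values came from Hill-equation fits of qHTS concentration-response data.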

Assay [7] is described as follows: Cellular Toxicity (caspase-3) HepG2 (AID 654).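 Note: cells exposed to compound for 16 hours before reading; 0% = DMSO alone and 100% = caspase signal from 100 µM tamoxifen.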 The settings on record: HepG2 caspase-3 activation, luminescence, 0% = DMSO only, 100% = tamoxifen; series mostly up to 92.2 µM. An outline of the steps: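 HepG2 cells (1500/well) were treated 16 h at 37 °C in complete medium, then caspase 3/7 activity was read by Caspase-Glo luminescence. Data were normalized to DMSO and 100 uM tamoxifen; AC50 came from Hill-equation fits of qHTS concentration-response.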

Assay [8] in a line: Cellular Toxicity (caspase-3) Jurkat (AID 655).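 Note: cells exposed to compound for 16 h at 37 °C before reading.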 The settings on record: Jurkat caspase-3 activation, luminescence, DMSO = 0%, tamoxifen = 100%; at 92.2 µM (top of the series). An outline of the steps:
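qHTS in human Jurkat T-cell leukemia line: 16 hr compound treatment at 37 °C, caspase-3/7 activity measured by Caspase-Glo luminescence. AC50 derived from Hill equation.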

The nature of assay [9]: Cellular Toxicity (caspase-3) HUV-EC-C (AID 656). The conditions noted are these: HUV-EC-C cells, caspase-3 activation (apoptosis), vehicle = 0, 100 µM tamoxifen = 100%; series mostly up to 92.2 µM. An outline of the steps: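 Concentration-dependent caspase 3/7 induction was assessed in HUV-EC-C cells exposed for 16 hours. Data scaled between DMSO and tamoxifen (100 uM) controls.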

A short description of assay [10]: Cellular Toxicity (caspase-3) SHSY5Y (AID 657). The settings on record: SH-SY5Y caspase-3 activation, DMSO zero, 10 µM staurosporine = 100%; series mostly up to 91.7 µM. Put shortly: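 Readout: caspase-cleaved peptide-aminoluciferin substrate driving luciferase light in SH-SY5Y neuroblastoma cells after 16 h treatment. Response normalized to DMSO and 10 uM staurosporine controls.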

A short description of assay [11]: Cellular Toxicity (caspase-3) BJ (AID 658). The conditions noted are these: BJ fibroblasts, luminescence, normalized: DMSO 0%, staurosporine 100%; series mostly up to 91.7 µM. Put shortly:
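Luminescent aminoluciferin-substrate cleavage reports caspase 3/7 activity in normal human BJ fibroblasts after 16 hr compound exposure at 37 °C. Normalized to DMSO (basal) and 10 uM staurosporine (100%); AC50 from Hill fit of concentration-response.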

The nature of assay [12]: Cellular Toxicity (caspase-3) MRC-5 (AID 659). The conditions noted are these: MRC-5 cells, luminescence, normalized: DMSO 0%, 10 µM staurosporine 100%; series mostly up to 91.7 µM. Put shortly:
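Luminescence from caspase-cleaved aminoluciferin substrate (Caspase-Glo 3/7, 1 hr RT) reports caspase 3/7 activity in MRC-5 lung fibroblasts after 16 hr compound exposure. Normalized to DMSO basal and 10 uM staurosporine as 100%; AC50 from Hill fits.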

Assay [13] can be described thus: Cellular Toxicity (caspase-3) Mesangial (AID 660).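 Note: cells exposed to compound for 16 h before the caspase read.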 The conditions noted are these: mesangial cells, normalized: DMSO 0%, 100 µM tamoxifen 100%; series mostly up to 91.7 µM. An outline of the steps: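 Human renal glomerular mesangial cells, 1000/well, 5 h at 37 C before 16 h compound treatment. Caspase-Glo 3/7 luminescence after 20 min; normalized to DMSO and 100 uM tamoxifen, AC50 from Hill fit.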

Assay [14] is described as follows: Cellular Toxicity (caspase-3) SK-N-SH (AID 661). The conditions noted are these: SK-N-SH caspase-3 activation, qHTS, DMSO as zero, staurosporine as full; series mostly up to 91.7 µM. Put shortly:
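Human SK-N-SH neuroblastoma cells, 1500/well, were exposed to compounds for 16 hours at 37 °C. Caspase-Glo 3/7 luminescence was normalized to DMSO (basal) and 10 uM staurosporine (100%), and AC50 came from a Hill fit.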

A short description of assay [15]: Cellular Toxicity (caspase-3) H-4-II-E (AID 663).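 Note: cells exposed to compound for 16 hr before readout.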 The conditions noted are these: H-4-II-E rat hepatoma; Potency: caspase-3 activation; series mostly up to 92.2 µM. Put shortly: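 Luminescence from caspase-cleaved aminoluciferin substrate, read 20 min after reagent addition, reports caspase 3/7 activation in rat H-4-II-E cells after 16 hr compound exposure. Normalized to DMSO (basal) and 100 uM tamoxifen (100%); AC50 from Hill fits.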

The nature of assay [16]: Cellular Toxicity (caspase-3) Hek293 (AID 664).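 Note: cells exposed to compound for 16 h at 37 °C before readout.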 The conditions noted are these: HEK293 caspase-3 activation, DMSO = 0%, 100 µM tamoxifen = 100%; series mostly up to 92.2 µM. An outline of the steps: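 HEK293 cells in complete medium treated 16 h at 37 °C, then Caspase-Glo 3/7 luminescence read after 20 min at room temperature. Normalized to DMSO and 100 uM tamoxifen; AC50 from Hill fit of concentration-response.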

Assay [17] in a line: Cellular Toxicity (caspase-3) N2a (AID 665).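 Note: compound exposure lasted 16 h at 37 °C before readout.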 The settings on record: N2a cells, luminescence, normalized: DMSO 0%, 10 µM staurosporine 100%; series mostly up to 92.2 µM. Put shortly:
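Mouse N2a neuroblastoma cells, 1500 per well, treated 16 h at 37 °C in complete medium; caspase-3/7 activity by Caspase-Glo luminescence after 1 h. Normalized to DMSO and 10 uM staurosporine; AC50 from Hill fits.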

Assay [18] addresses Peroxisome proliferator-activated receptor gamma (Homo sapiens) (UniProt P37231). The assay is described as follows: qHTS assay for small molecule agonists of peroxisome proliferator-activated receptor gamma signaling (AID 588536; active = well fitted curve in the direction sought with a large enough effect in the signal ratio, with a control signal flat, not every such curve was filed as active; the % refers to the signal ratio;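 note: 0% = DMSO basal wells and 100% = rosiglitazone at 2 µM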). The conditions noted are these: HEK293 PPARg-UAS-bla, beta-lactamase ratio, 16 h, percent of rosiglitazone response, DMSO as zero; series mostly up to 76.7 µM. Put shortly: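 Ratiometric blue/green fluorescence (405 nm excitation; 460 and 530 nm emission) from CCF4-loaded HEK293 reporter cells serves as signal. Exposure to test compounds lasts 16 h at 37 C in medium containing 1% charcoal/dextran-treated serum.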

Assay [19] has as its target Voltage-gated inwardly rectifying potassium channel KCNH2 (Homo sapiens) (UniProt Q12809). The assay is described as follows: qHTS Assay for Small Molecule Inhibitors of the Human hERG Channel Activity (AID 588834).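 Note: top concentration of the series differs between compounds; % is set by controls: 0 for no effect and ±100 for the full control effect; lower thallium flux fluorescence means stronger hERG block; nearly all actives have a fitted effect of over 50% in size.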 The settings on record: U2OS BacMam hERG, FluxOR thallium flux fluorescence; series mostly up to 92.2 µM. Put shortly: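 Blockade is seen as reduced FluxOR thallium-flux fluorescence in U2OS cells expressing hERG from a BacMam construct, in Opti-MEM with 2% FCS. Concentration-response data fitted to the Hill equation for AC50.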

A short description of assay [20]: qHTS assay for small molecule activators of the p53 signaling pathway (AID 651743; active = well fitted activation curve with a large enough effect in the signal ratio, not every such curve was filed as active; the % refers to the signal ratio; note: % of control where 0% means no effect). The settings on record: HCT-116 p53RE-bla, beta-lactamase FRET ratio, 16 h; activation: stronger effect = higher value. An outline of the steps:
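Cell-based beta-lactamase reporter (p53 response elements, HCT-116 background). After a 5-hour preincubation, cells received compound for 16 hours at 37 C; substrate development ran 2 hours at room temperature.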

“And” between values parts separate entries of the source, which are not always exact repeats. Equal entries are not always repeated. Unmarked numbers belong to inactive results. Results filed as inconclusive are left out. The source made the active and inactive calls. Unless noted, calls come from the whole dose curve; as a rule, active = well fitted curve in the direction sought with a large enough effect; inconclusive = small, poorly fitted or top-dose-only effect, or another doubt; inactive = no such curve, though single readings can be large; an effect the other way counts as inactive or inconclusive.

Peroxisome proliferator-activated receptor gamma (Homo sapiens), sequence (P37231 whole entry, looked up): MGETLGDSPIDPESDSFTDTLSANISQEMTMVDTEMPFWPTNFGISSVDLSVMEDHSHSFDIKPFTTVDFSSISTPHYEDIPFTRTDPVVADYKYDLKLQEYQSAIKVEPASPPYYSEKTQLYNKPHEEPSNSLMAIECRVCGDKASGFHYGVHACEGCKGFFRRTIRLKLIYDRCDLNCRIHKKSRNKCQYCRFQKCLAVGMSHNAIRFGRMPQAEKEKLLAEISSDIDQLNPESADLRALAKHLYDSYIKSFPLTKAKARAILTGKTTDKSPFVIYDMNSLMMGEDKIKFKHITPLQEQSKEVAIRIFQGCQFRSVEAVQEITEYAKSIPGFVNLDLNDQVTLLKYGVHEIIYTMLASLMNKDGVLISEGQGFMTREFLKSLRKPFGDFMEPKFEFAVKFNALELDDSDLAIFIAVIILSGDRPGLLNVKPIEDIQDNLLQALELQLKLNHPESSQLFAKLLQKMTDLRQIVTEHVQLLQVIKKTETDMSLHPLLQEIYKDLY
Voltage-gated inwardly rectifying potassium channel KCNH2 (Homo sapiens), sequence (Q12809 whole entry, looked up): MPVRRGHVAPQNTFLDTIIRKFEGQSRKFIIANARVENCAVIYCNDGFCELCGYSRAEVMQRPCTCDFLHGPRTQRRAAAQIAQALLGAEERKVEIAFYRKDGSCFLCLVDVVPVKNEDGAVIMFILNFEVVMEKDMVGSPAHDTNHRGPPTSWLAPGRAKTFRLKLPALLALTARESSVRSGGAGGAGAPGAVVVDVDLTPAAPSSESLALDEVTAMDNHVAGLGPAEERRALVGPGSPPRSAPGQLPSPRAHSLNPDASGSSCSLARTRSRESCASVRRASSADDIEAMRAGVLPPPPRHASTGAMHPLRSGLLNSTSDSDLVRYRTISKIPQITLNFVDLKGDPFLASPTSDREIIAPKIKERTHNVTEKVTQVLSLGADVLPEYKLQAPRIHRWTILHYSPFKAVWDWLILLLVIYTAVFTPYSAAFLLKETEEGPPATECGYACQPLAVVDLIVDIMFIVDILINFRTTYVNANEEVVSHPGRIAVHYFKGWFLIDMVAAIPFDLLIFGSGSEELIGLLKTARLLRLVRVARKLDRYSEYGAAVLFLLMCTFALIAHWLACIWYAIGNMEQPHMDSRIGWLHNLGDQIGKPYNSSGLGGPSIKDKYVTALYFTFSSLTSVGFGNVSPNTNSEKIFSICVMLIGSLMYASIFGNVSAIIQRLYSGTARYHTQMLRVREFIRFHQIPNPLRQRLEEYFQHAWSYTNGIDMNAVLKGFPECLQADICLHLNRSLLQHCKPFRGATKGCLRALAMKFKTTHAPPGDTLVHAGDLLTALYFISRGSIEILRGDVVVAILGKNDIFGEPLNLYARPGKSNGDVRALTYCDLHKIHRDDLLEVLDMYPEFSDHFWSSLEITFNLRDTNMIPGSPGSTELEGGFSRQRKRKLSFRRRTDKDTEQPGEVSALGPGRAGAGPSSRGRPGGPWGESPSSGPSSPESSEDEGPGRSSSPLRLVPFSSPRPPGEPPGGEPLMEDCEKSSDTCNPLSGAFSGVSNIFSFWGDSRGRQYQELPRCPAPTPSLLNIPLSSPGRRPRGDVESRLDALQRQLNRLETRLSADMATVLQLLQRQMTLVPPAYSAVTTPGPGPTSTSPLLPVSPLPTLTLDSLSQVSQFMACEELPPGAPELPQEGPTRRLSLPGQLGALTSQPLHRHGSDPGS

Regarding `O=C(O)c1ccccc1`, the Potency in assay [1], in assay [2] and in assay [3] was over 92 µM each time. The activity change, negative = cytotoxicity was 6.89% in assay [4], -3.81% in assay [5] and 4.89% in assay [6]. Also, the call in assay [7], in assay [9], in [10], in [11], in assay [12] and in [13] was inactive. The outcome in [14], in assay [16], in assay [17] and in [18] was inactive. For the same compound, in assay [8], the caspase-3 activation is 0.102%. Besides, the Potency result in assay [15] and in [19] was “inactive” each time. The activation in [20] was 7.69%.

As for `CCCCCCCCCCCCCC(=O)O`, the Potency in assay [1], in [2] and in assay [3] was over 92 µM in each case. In addition, the results for the activity change, negative = cytotoxicity in [4], in assay [5] and in assay [6] were -4.4%, -23% and 1.41%, respectively. Also, the call in [7], in assay [9], in assay [10], in assay [11], in assay [12] and in assay [13] was inactive. Besides, the compound was called inactive in assay [14], in [16], in assay [17] and in [18]. For the same compound, the caspase-3 activation in assay [8] was -2.86%. The Potency entry in assay [15] and in assay [19] was “inactive” in each case. The activation in [20] was -1.59% and 5.08%.

Consider `C=CC(C)(CCC=C(C)C)OC(C)=O` (configuration not stated), for which the result in assay [18] was inactive. In addition, the activation in assay [20] is -1.51%.

`COc1cc(/C=C/c2ccccc2)oc(=O)c1`: the Potency in assay [1], in [2] and in [3] was over 92 µM each time. In addition, the activity change, negative = cytotoxicity was 1.71% in assay [4], -15.2% in [5] and -9.29% in assay [6]. Besides, the outcome in assay [7], in assay [9], in [10], in assay [11], in assay [12] and in assay [13] was inactive. The call in [14], in assay [16], in assay [17] and in assay [18] was inactive. For the same compound, the caspase-3 activation in assay [8] was -4.56%. The Potency entry in assay [15] and in assay [19] was “inactive” throughout. Moreover, the activation in assay [20] was -4.84%.

As for `CC1=C2[C@H](/C=C(\C)C(=O)O)CC[C@@H](C)[C@H]2CC1`, the Potency in [1], in assay [2] and in assay [3] was over 92 µM in each case. For the same compound, the results for the activity change, negative = cytotoxicity in assay [4], in [5] and in [6] were 10.9%, -15.1% and 9.76%, respectively. In addition, the call in assay [7], in [9], in assay [10], in [11], in assay [12] and in assay [13] was inactive. The result in assay [14], in assay [16], in assay [17] and in assay [18] was inactive. In assay [8], the caspase-3 activation is 97.3% (active). Further, the Potency entry in assay [15] and in [19] was “inactive” each time. Also, in [20], the activation is -7.78%.
